GDH-TPI counter-1 = counter-screen for M. tuberculosis FBA inhibitors: GDH-TPI coupled enzymes; 360,000 tested, 1.2% active; inhibition, % at 4.8 µM; GDH-TPI coupled enzyme counterscreen, NADH absorbance; in the data active = inhibition above about 30%;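 also: 0% = DMSO wells and 100% = wells lacking the enzyme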
RecA splice inh = inhibitors of M. tuberculosis RecA intein splicing. 290,000 tested, 0.75% active. P9WHJ3. AID 2221. inhibition, % (concentration not given with the values). cell-free RecA intein splicing, fluorescence; in the data active = inhibition above about 30%;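 also: 0% = vehicle wells and 100% = reference inhibitor control wells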
Mtb UGM inh = blocks M. tuberculosis UGM enzyme; purified UGM, fluorescence polarization probe displacement; inhibition, % at 10 µM; 320,000 tested, 0.06% active; AID 504406; in the data active = inhibition above about 10%, passing the limit was not always enough
Rv3671c protease = Rv3671c (M. tuberculosis) protease inhibition. P9WHR9. 320,000 tested, 0.048% active. inhibition, % at 5.96 µM; in the data active = inhibition above about 38%;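 also: extracellular domain of Rv3671c used as enzyme; 0% = enzyme with DMSO and 100% = no enzyme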
Mtb FBA inh = inhibitors of M. tuberculosis fructose-bisphosphate aldolase. inhibition, % at 1 µM. 360,000 tested, 2.3% active. purified M. tuberculosis FBA, fluorescence read-out;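 also: 0% = vehicle and 100% = reference inhibitor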
Mtb betalactam = beta-lactam sensitization of Mtb H37Rv | 330,000 tested, 0.27% active | inhibition, % at 25 µM | M. tuberculosis H37Rv growth with meropenem, percent inhibition; call rule not given here;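 also: growth measured after seven days incubation then overnight dye step; 0% = bacteria only wells and 100% = bacteria with antibiotic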
Mtb FBA confirm = confirmation of M. tuberculosis fructose-bisphosphate aldolase inhibitors; shares compounds with Mtb FBA inh; purified M. tuberculosis FBA, fluorescence read-out; inhibition, % at 1 µM; 5,600 tested, 78% active;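 also: 0% = vehicle wells and 100% = reference inhibitor wells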
GDH-TPI counter-2 = counter-screen for M. tuberculosis FBA inhibitors: GDH-TPI coupled enzyme inhibition; inhibition, % at 1 µM; GDH-TPI coupled enzyme counterscreen, fluorescence; shares compounds with Mtb FBA inh; 5,600 tested, 81% active; in the data active = inhibition above about 10%
GDH-TPI DR = GDH-TPI dose response counter-screen for Mtb FBA | shares compounds with Mtb FBA inh | GDH-TPI coupled enzyme assay, fluorescence, artifact counterscreen | IC50, µM | 170 tested, 79% active | AID 652145; call rule not given here
An asterisk follows results filed as active; x = no result shown; + = active, no number. Rows were chosen to be rich in hits. Some 4% of all compounds tested hit in one or more screens of this group. Rule as the data show it, unless noted: active = inhibition above about 27%; inactive = the rest.

SMILES	GDH-TPI counter-1	RecA splice inh	Mtb UGM inh	Rv3671c protease	Mtb FBA inh	Mtb betalactam	Mtb FBA confirm	GDH-TPI counter-2	others
CCOC(=O)c1c(N)c2cc([N+](=O)[O-])ccc2n1C	5.4	-1.4	4.1	-3.4	1.7	-8.5	x	x
CCN(CCCNC(=O)c1cc2c(-c3cccc(OC)c3)nn(C)c2s1)Cc1ccccc1	5.3	1.4	1.4	-12.8	52.5*	42.1	39.0*	43.0*
Nc1nc2ccccc2nc1N	3.4	-2.9	-1.9	2.5	50.6*	7.5	68.9*	60.7*
Fc1ccccc1/C=N/n1cnnc1	-12.0	-7.2	4.7	1.8	4.7	-1.4	x	x
CCc1ccccc1Cn1c(=O)oc2cccnc21	-7.3	-0.7	-0.9	7.1	40.4*	-14.0	41.4*	37.0*
Cc1cc(C(=O)N/N=C/c2cccc([N+](=O)[O-])c2O)n[nH]1	-0.7	0.1	0.1	2.6	-5.0	-7.8	x	x
Cc1ncc(CO)c(/C=N/NC(=O)c2ccoc2C)c1O	10.4	x	x	x	33.2*	x	1.7	2.5
CN(C)c1ccc(-c2ccnc3c2CC(C)(C(=O)NCc2cccs2)O3)cc1 (stereo not given)	18.6	x	x	x	40.3*	x	31.8*	8.6	GDH-TPI DR=1.04*
CN(C)S(=O)(=O)c1ccc(Cl)c(NC(=O)COC(=O)/C=C/c2ccc3ccccc3n2)c1	12.5	x	2.4	6.5	1.3	0.2	x	x
Nc1ccc2nc(-c3ccc(Cl)cc3)[nH]c2c1	19.4	-20.7	-0.7	7.0	87.3*	0.8	168.1*	126.9*
Cc1ccc(C)c(/C=N/n2cc(-c3ccccc3)[nH]c2=S)c1	1.2	-2.3	0.0	2.5	43.4*	1.2	+	+
CC1(C(=O)NC2CCCCC2)CCC(=O)N1C1CCN(Cc2ccccc2)CC1 (stereo not given)	x	x	x	x	3.8	x	x	x
O=C1NC(Cc2ccc(O)cc2)c2nc3ccc(F)cc3c(=O)n2-c2cc(Cl)ccc21 (stereo not given)	-3.3	x	x	x	2.1	x	x	x
NC(=O)CN1CCN(CCN2C(=O)c3cccc4cccc(c34)C2=O)CC1	0.8	-3.0	-0.3	-5.0	1.1	-5.9	x	x
Cc1ccc2nc(-c3ccc4c(c3)OCCO4)cn2c1	13.1	2.4	0.5	-5.8	62.4*	14.9	195.0*	140.7*
O=C(O)C(Oc1ccc2c(c1)oc(=O)c1ccccc12)c1ccccc1 (stereo not given)	9.4	1.0	0.1	0.8	92.1*	-2.4	36.9*	30.3*
O=C(CN(Cc1ccc(Cl)cc1)C(=O)c1csnn1)NCc1ccccc1	-7.6	0.9	-0.1	0.9	-6.7	5.0	x	x
CCSc1ccc([C@@H]2[C@H]3C(=O)N(CC)C(=O)[C@H]3[C@]3(C(=O)OC)CCCCN23)cc1OC	4.5	x	5.6	-8.9	0.8	-11.2	x	x
CN(C)/C=N/c1nc2nccc(-c3cccc(Cl)c3)n2n1	0.6	x	-2.9	6.6	34.1*	1.7	10.5	-5.1	GDH-TPI DR=2.18*
O=C1c2c(O)cc(O)cc2O[C@H](c2ccc(O)cc2)[C@H]1O	17.6	-3.6	0.3	2.4	-0.3	0.5	x	x
CC1=C(C(=O)N(C)C)CC(CC(=O)NCc2cccc3ccccc23)C(=O)N1Cc1ccccc1 (stereo not given)	9.3	x	x	x	-0.3	x	x	x
CC(=O)COc1nc2c(c(-c3ccco3)c1C#N)CCc1ccccc1-2	x	-0.9	3.6	-8.1	x	11.6	x	x
CCOc1cc(S(=O)(=O)NCCc2ccccc2C)c(OCC)cc1-n1cnnn1	7.4	3.3	-1.0	-0.5	50.9*	6.7	21.6	11.9*
Cc1ccc(CC2(C)C(=O)Nc3c(Cl)ccc(Cl)c32)cc1 (stereo not given)	-5.3	x	x	x	1.6	x	x	x
Cc1cc(=O)oc2cc(OC(C)C(=O)N3CCOCC3)c(Cl)cc12 (stereo not given)	28.1	x	x	x	23.7	x	x	x
SMILES	GDH-TPI counter-1	RecA splice inh	Mtb UGM inh	Rv3671c protease	Mtb FBA inh	Mtb betalactam	Mtb FBA confirm	GDH-TPI counter-2	others
Nc1ccc(-c2nc3cc(N)ccc3o2)cc1	34.0*	-4.2	1.3	-11.0	36.8*	4.2	81.3*	51.2*
CCN(CC)Cc1c(C(=O)N/N=C/c2cccc3ccccc23)nnn1-c1nonc1N	14.9	-6.3	4.3	4.0	0.5	2.6	x	x
COCCn1c(SCC(=O)NN2C(=O)NC(C)(c3ccccc3)C2=O)nnc1-c1ccncc1 (stereo not given)	-3.9	x	0.4	-0.3	-0.9	1.4	x	x
CCC(C)Sc1cccc(-c2nc3cc(C)ccn3c2NCc2ccccc2)c1 (stereo not given)	12.1	12.4	2.7	5.4	32.9*	13.8	48.7*	36.5*
Cc1coc2c1c(C)cc1oc(=O)c(CC(=O)NCC(=O)O)c(C)c12	18.9	-2.7	1.5	x	101.1*	-0.6	141.3*	94.2*
CCCCCc1cc(=O)oc2c(C(CCN3CCCC(C)C3)c3cc(OC)c(OC)c(OC)c3)c(OC)cc(OC)c12 (stereo not given)	-4.8	29.4	-1.6	-3.7	0.6	100.0	x	x
CCN(CC)C(=O)C1CCCN(Cc2ccc3ccccc3c2)C1 (stereo not given)	-5.4	-0.5	-0.2	4.2	-0.9	-1.7	x	x
CCOc1c2ccc(C(=O)NCc3cc(C(F)(F)F)cc(C(F)(F)F)c3)cc2nn1CCOC	4.9	-0.3	0.4	-1.4	43.1*	14.4	104.6*	64.3*
CC(=O)Nc1ccc(-c2ccnc3c2CC(C)(C(=O)NC(C)C)O3)cc1 (stereo not given)	1.8	x	x	x	9.0	x	x	x
O=C(NCCOc1ccc(Cl)cc1)c1ccc2c(c1)OCCO2	4.8	x	5.5	-3.0	0.5	2.2	x	x
CCCc1[nH]nc2c1C(Cc1ccccc1)C(C#N)=C(N)O2 (stereo not given)	15.1	28.2	-2.2	7.1	1.4	-4.2	x	x
CCOc1ccc(-c2cc(C(=O)NC3CCCCC3)[nH]n2)c(C)c1	3.6	x	x	x	-3.6	x	x	x
CCC(C(=O)OC(C)C)c1ccc2ccccc2c1 (stereo not given)	0.9	x	-1.2	1.8	-0.6	-3.5	x	x
O=C(CCCCCN1C(=O)c2ccccc2C1=O)Oc1ccc2c3c(c(=O)oc2c1)CCC3	1.9	-0.6	0.0	3.5	61.9*	75.7	-3.0	-2.9
Cc1ccc(-c2cc3cccc[n+]3cc2-c2ccc(C)cc2)cc1	21.1	-0.2	0.0	-0.2	40.4*	10.4	125.5*	97.8*
CC(C)NC(=O)C1(C)Cc2c(-c3ccc(N(C)C)cc3)ccnc2O1 (stereo not given)	12.5	x	x	x	38.3*	x	+	+
Cc1cccn2c(=O)c3cc(C(=O)NC4CCS(=O)(=O)C4)n(Cc4ccccc4)c3nc12 (stereo not given)	21.6	-196.8	1.9	-12.0	39.9*	10.6	114.4*	92.2*

Source: PubChem
